The text below walks through data of PubChem BioAssay (NCI).

Test systems include T-47D breast; BT-549 breast; MDA-MB-435 melanoma; SW-620 colon; MCF7 breast; HCT-116 colon; HCC-2998 colon; KM12 colon.
Test in all cases: NCI-60 one-dose screen, 48 h (100 = growth as untreated, 0 = no growth, -100 = all killed)
Holding throughout (conditions): 10 µM unless noted

The panel holds about 83,000 compounds, 20% with a hit somewhere; the sample as a whole holds those more often.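 Each cell line was grown in a 96-well plate and treated with one concentration of compound for 48 hours. Values below 10 were considered active.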 Values without a mark were called inactive. Calls of active or inactive are those of the source.

In the case of `COc1cc(/C=N/NC(=O)c2ccc(C)nc2)cc(OC)c1OC`, the growth with T-47D breast was 104%; in the assay with BT-549 breast, 105%; with MDA-MB-435 melanoma, 109%; in the assay with SW-620 colon, 95.6%; with MCF7 breast, 103%; with HCT-116 colon it was 110%. Moreover, the growth is 106% in the assay with HCC-2998 colon and 97.8% in the assay with KM12 colon.

For the molecule `O=C1CN(CCN2CC(=O)N(Cc3ccccc3)C(=O)C2)CC(=O)N1Cc1ccccc1`, the growth with T-47D breast was 99%; in the assay on BT-549 breast it was 104%; in the assay on MDA-MB-435 melanoma, 106%; in the assay with SW-620 colon, 96.8%; with MCF7 breast, 94.7%; in the assay with HCT-116 colon, 98.6%. Further, the growth was 121% in the assay on HCC-2998 colon and 103% in the assay on KM12 colon.

Take `CC(=O)N1CCN(c2ccc(OCC3CO[C@](Cn4ccnc4)(c4ccc(Cl)cc4Cl)O3)cc2)CC1` (some centres not stated): the growth with T-47D breast is 51.1%; in the assay on BT-549 breast, 54.7%; in the assay with MDA-MB-435 melanoma, 94%; in the assay on SW-620 colon it was 104%; in the assay with MCF7 breast, 86.4%; with HCT-116 colon it was 68.4%. For the same molecule, the growth in the assay with HCC-2998 colon was 85.5%; with KM12 colon, 87%.

In the case of `O=C(Cc1ccc(F)c(Cl)c1)Nc1cc(C2(C(F)(F)F)CC2)nn1Cc1ccccc1`, the growth with T-47D breast is 64.9%; with BT-549 breast, 77.7%; in the assay with MDA-MB-435 melanoma, 87.8%; in the assay with SW-620 colon, 82.7%; in the assay with MCF7 breast, 81%; in the assay on HCT-116 colon it was 60.4%. The growth was 104% with HCC-2998 colon and 85.5% in the assay with KM12 colon.

`c1cc(NCCc2ccncc2)nc(-n2cnc3ccccc32)c1`: the growth with T-47D breast is 80.4%; with BT-549 breast, 98.4%; with MDA-MB-435 melanoma, 95.8%; in the assay with SW-620 colon, 94.2%; in the assay with MCF7 breast, 84.2%; in the assay on HCT-116 colon it was 81.7%. For the same molecule, the growth is 104% in the assay on HCC-2998 colon and 53.3% in the assay on KM12 colon.

In the case of `CCOC(=O)c1c2c(n(-c3ccc(C#N)cc3)c1-c1ccccc1)C=CCC2`, the growth in the assay with T-47D breast is 72.6%; in the assay on BT-549 breast, 97.8%; with MDA-MB-435 melanoma it was 95.3%; in the assay on SW-620 colon, 96.9%; with MCF7 breast, 76.4%; in the assay on HCT-116 colon it was 66.2%. Also, the figures for the growth with HCC-2998 colon and with KM12 colon were 90.5% and 91.8%, respectively.

Regarding `O=C(Nc1ccc(Cl)cc1F)c1cc(Cl)ccc1O`, the growth was 0.896% (active) in the assay with T-47D breast; -25.3% (active) in the assay on BT-549 breast; -11.4% (active) in the assay with MDA-MB-435 melanoma; 5.92% (active) with SW-620 colon; 2.27% (active) in the assay on MCF7 breast; -25.5% (active) with HCT-116 colon. Moreover, the growth in the assay on HCC-2998 colon is 8.54% (active); with KM12 colon it was -23.6% (active).

Regarding `C=C1C(=O)O[C@H]2[C@H]1CC/C(COC(=O)NCCOCCOCC(=O)Nc1ccc(OC)c(C(N)=O)c1O)=C\CC[C@@]1(C)O[C@@H]21`, the growth with T-47D breast was 47.8%; with BT-549 breast, 68.6%; in the assay with MDA-MB-435 melanoma it was 53.7%; in the assay with SW-620 colon, 18.5%; with MCF7 breast it was 32%; in the assay with HCT-116 colon, 32.8%. The growth is 90.4% in the assay with HCC-2998 colon and 95.2% in the assay on KM12 colon.

As to `CC/C=C\C[C@@H](O)C/C=C1/C(=O)C=C[C@H]1C/C=C\CCCC(=O)OC`, the growth is 15.6% with T-47D breast; -6.09% (active) with BT-549 breast; 1.93% (active) in the assay with MDA-MB-435 melanoma; -15.9% (active) in the assay with SW-620 colon; 9.31% (active) in the assay on MCF7 breast; -47.1% (active) in the assay on HCT-116 colon. Besides, the values for the growth in the assay on HCC-2998 colon and in the assay on KM12 colon were -88.1% (active) and -58.2% (active), respectively.

On to `O=c1n(Cc2ccc3ccccc3c2)ccn1Cc1ccc2ccccc2c1`, for which the growth is 55.5% in the assay on T-47D breast; 92.4% with BT-549 breast; 107% with MDA-MB-435 melanoma; 102% with SW-620 colon; 97.6% with MCF7 breast; 70.6% with HCT-116 colon. The growth with HCC-2998 colon is 103%; with KM12 colon, 96.4%.

For the molecule `CCOc1ccc2nc(SCc3nc4n(n3)S(=O)(=O)c3ccccc3N4C)sc2c1`, the growth with T-47D breast was 45.2%; in the assay on BT-549 breast, -10.6% (active); in the assay with MDA-MB-435 melanoma it was 60.8%; in the assay on SW-620 colon it was 14%; in the assay on MCF7 breast, 47.3%; with HCT-116 colon, 19.1%. Further, the growth with HCC-2998 colon was 28.5%; in the assay on KM12 colon, 7.52% (active).

Regarding `O=c1c2cc(F)cc(Cl)c2sc2c(NCCCNCCO)nc3ccccc3c12`, the growth with T-47D breast was 101%; with BT-549 breast, 82.4%; in the assay with MDA-MB-435 melanoma, 61.1%; in the assay on SW-620 colon it was -32% (active); in the assay with MCF7 breast it was 64.6%; in the assay on HCT-116 colon, 65.1%. The growth is 60.9% in the assay on HCC-2998 colon and 66.7% in the assay on KM12 colon.

As to `Fc1cc(-c2nnc3sc(-c4ccc(Cl)cc4Cl)nn23)c(Cl)cc1Cl`, the growth is 68.4% in the assay with T-47D breast; 79.4% with BT-549 breast; 94.3% in the assay on MDA-MB-435 melanoma; 81.7% with SW-620 colon; 83.7% with MCF7 breast; 45.9% with HCT-116 colon. Also, the growth with HCC-2998 colon was 93%; with KM12 colon, 96%.

As to `Cc1nc(NC(=O)COc2ccc(/C=C3\Cc4ccc(Cl)cc4C3=O)cc2)sc1C`, the growth is 109% in the assay on T-47D breast; 328% with BT-549 breast; 96.8% in the assay on MDA-MB-435 melanoma; 107% in the assay on SW-620 colon; 88.6% with MCF7 breast; 109% with HCT-116 colon. Moreover, the values for the growth in the assay on HCC-2998 colon and in the assay with KM12 colon were 90.9% and 119%, respectively.
